# This is a sample that favours compounds with a hit; in the whole collection about 2.8% have one here.
# ATXN2 expr inh: ATXN2 expression inhibition | HEK-293 ATXN2-luciferase reporter, luminescence, 24 h | Potency, µM (top dose mostly 57 µM), hits mostly inhibitors | 360,000 compounds, 0.72% hits | AID 1745845; further: nearly all actives have a fitted effect of over 55% in size
#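 qHTS (up to 57 uM final) was run with 24 h compound exposure of reporter cells at 37 °C. Each well was multiplexed: SteadyGlo luminescence measured ATXN2-luciferase expression after a fluorogenic Gly-Phe-AFC viability readout (25 uM final).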
# TGFb SMAD3 inh: TGF-b pathway inhibition; Potency, µM (titrated, usually from 46.1 µM), actives largely listed as inhibitors; 410,000 compounds, 1.2% hits; HepG2 CAGA-GFP TGF-b/SMAD3 reporter, GFP fluorescence, 18 h; TGF-beta stimulated, 500 pg/mL final; further: nearly all actives have a fitted effect of over 65% in size
#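 TGF-beta reporter screen: HEPG2 CAGA-GFP, 1% FBS, 500 pg/mL TGF-beta final, 18 h; per-cell GFP summed per well; curves fitted and categorized by class.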
# HepG2 tox-1: HepG2 cytotoxicity, counter-screen for TGF-b inhibitors. Potency, µM (top dose mostly 46.1 µM), most hits filed as cytotoxic. 410,000 compounds, 0.76% hits. HepG2 CAGA-GFP viability, ATP luminescence, 18 h
#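 CellTiter-Glo luminescence gave cytotoxicity after 18 hours at 37 degrees C. The cells were HepG2 CAGA-GFP in 1% FBS DMEM, stimulated with 500 pg/mL TGF-beta after compound addition. %Activity was normalised to no-cell wells (complete cell-killing) and DMSO (no toxicity), and curves were fitted and classified.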
# CtBP-E1A blk: inhibitors of CtBP/E1A interaction | activity change, % (concentration not given with the values) | 340,000 compounds, 0.49% hits | AID 651724 | AlphaScreen GST-E1A/His-CtBP binding, 1536-well; stronger effect = lower value; in the data active means activity change below about -65%; inconclusive means mostly about -30% to -63%
#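 GST-E1A and His-tagged CtBP (125 nM each as 5X stock) were preincubated with pin-transferred compound for 2 h at 37 °C in the dark, then glutathione donor and nickel acceptor beads were added for 1 h before AlphaScreen reading.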
# Six1-Eya2 inh: inhibitors of human Six1/Eya2 interaction. 360,000 compounds, 0.56% hits. Q15475+O00167. AlphaScreen GST-Six1/His-Eya2 binding, biochemical; stronger effect = lower value. activity change, % (no concentration beside the values); in the data active means activity change below about -65%; inconclusive means mostly about -30% to -63%
# Target sequence (O00167 whole entry, looked up): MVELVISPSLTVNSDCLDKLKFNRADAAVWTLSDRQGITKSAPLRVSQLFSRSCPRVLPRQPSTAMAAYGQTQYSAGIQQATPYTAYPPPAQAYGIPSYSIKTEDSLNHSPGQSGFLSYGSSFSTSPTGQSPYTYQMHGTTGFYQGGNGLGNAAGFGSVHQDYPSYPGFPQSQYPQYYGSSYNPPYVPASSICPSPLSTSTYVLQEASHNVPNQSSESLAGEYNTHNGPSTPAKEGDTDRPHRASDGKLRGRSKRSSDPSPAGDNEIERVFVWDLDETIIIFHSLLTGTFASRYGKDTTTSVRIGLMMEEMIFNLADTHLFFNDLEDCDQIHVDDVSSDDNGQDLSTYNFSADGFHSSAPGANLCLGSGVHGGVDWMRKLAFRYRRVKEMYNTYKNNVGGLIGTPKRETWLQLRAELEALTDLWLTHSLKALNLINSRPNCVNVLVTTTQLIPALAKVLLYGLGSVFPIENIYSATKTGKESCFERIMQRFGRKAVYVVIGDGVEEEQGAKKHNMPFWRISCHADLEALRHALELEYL
# Target sequence (Q15475 whole entry, looked up): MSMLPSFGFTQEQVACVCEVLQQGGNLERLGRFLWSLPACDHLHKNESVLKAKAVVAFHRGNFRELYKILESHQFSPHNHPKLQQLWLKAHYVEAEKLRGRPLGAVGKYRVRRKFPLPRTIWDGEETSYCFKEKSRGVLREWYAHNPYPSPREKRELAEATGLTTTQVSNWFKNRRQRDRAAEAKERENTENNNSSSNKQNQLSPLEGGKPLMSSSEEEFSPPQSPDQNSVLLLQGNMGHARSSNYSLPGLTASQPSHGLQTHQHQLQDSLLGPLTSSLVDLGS
#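 Homogeneous AlphaScreen proximity assay pairing GST-Six1 with His-tagged Eya2 (added as 5X mix: 250 nM and 500 nM) in 50 mM Tris pH 8.0, 300 mM NaCl, 1 mM TCEP. Glutathione donor and nickel acceptor beads; 1 h, 37 °C, dark.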
# S2 tox: viability counter-screen for ATXN expression inhibitors. AID 651635. Potency, µM (series often up to 56.7 µM), hits mostly cytotoxic. S2 cells (HEK-293 line with an ATXN2-luciferase reporter) viability, CellTiter-Fluor protease fluorescence, 24 h. 400,000 compounds, 0.49% hits; further: nearly all actives have a fitted effect of over 40% in size
# TGFb CAGA inh: TGF-b pathway inhibition, cherry-pick retest. 1,600 compounds, 63% hits. HepG2 CAGA-GFP TGF-b reporter, GFP fluorescence, 18 h; cells stimulated with TGF-beta, 500 pg/mL. Potency, µM (highest dose often 46.1 µM), usual class: inhibitors. shares compounds with TGFb SMAD3 inh; further: nearly all actives have a fitted effect of over 65% in size
# HepG2 tox-2: toxic to HepG2 cells in TGF-b counterscreen; shares compounds with TGFb SMAD3 inh; HepG2 CAGA-GFP viability, ATP luminescence, 18 h; cells stimulated with TGF-beta, 500 pg/mL; Potency, µM (highest dose often 46.1 µM), most hits filed as inhibitors; 1,600 compounds, 27% hits; further: nearly all actives have a fitted effect of over 70% in size
# CCL64 TGFb inh: blocks TGF-b signaling in CCL64 reporter cells | shares compounds with TGFb SMAD3 inh | CCL64 CAGA-GFP reporter, TGF-b stimulated, GFP fluorescence, 18 h | Potency, µM (doses to about 46.1 µM), actives largely listed as inhibitors | 1,600 compounds, 41% hits | AID 720536; further: nearly all actives have a fitted effect of over 65% in size
# COP TGFb inh: TGF-b inhibition validated with COP promoter. shares compounds with TGFb SMAD3 inh. HepG2 COP-GFP TGF-b reporter, GFP fluorescence, 18 h; cells stimulated by added recombinant TGF-beta. Potency, µM (top dose mostly 46.1 µM), usual class: inhibitors. 1,600 compounds, 3% hits. AID 720537; further: nearly all actives have a fitted effect of over 70% in size
# Hits are given with their value; . = inactive; ? = inconclusive; / = no result shown; [ ] = remark or other dose. Unless noted, the call rests on the fitted dose curve; in most records, active means well fitted curve in the direction sought with a large enough effect; inconclusive means small, poorly fitted or top-dose-only effect, or another doubt; inactive means no such curve, though single readings can be large; an effect the other way counts as inactive or inconclusive.
SMILES,ATXN2 expr inh,TGFb SMAD3 inh,HepG2 tox-1,CtBP-E1A blk,Six1-Eya2 inh,S2 tox,TGFb CAGA inh,HepG2 tox-2,CCL64 TGFb inh,COP TGFb inh
COc1cc(/C=N/n2cc(-c3ccccc3)[nH]c2=S)cc(OC)c1O,/,16µM,.,/,.,.,15µM,.,.,.
Cc1cnc(C)c(-c2cccc3c2OC(CNC(=O)/C=C/c2ccc(F)c(F)c2)C3)n1 (stereo not drawn),/,/,/,/,/,.,/,/,/,/
CC(=O)N1CCN(c2ccc(NC(=S)NC(=O)COc3ccc(C(C)(C)C)cc3)cc2)CC1,.,?,.,.,.,.,4.6µM,?,.,.
Cc1ccc(NS(=O)(=O)c2cc(NC(=O)C(C)Oc3ccccc3)ccc2C)c(C)c1 (stereo not drawn),.,?,.,.,.,?,/,/,/,/
CCCCC/C(C=O)=C\c1ccccc1,.,/,/,/,/,.,/,/,/,/
Cc1cc(C)nc(/N=C(\N)Nc2ccc(OCc3ccccc3)cc2)n1,?,0.25µM,.,.,.,?,0.18µM,?,18µM,.
Nc1ccccc1C(=O)NC(=O)Nc1ccc(Oc2ncc(Br)cn2)c(Cl)c1,.,?,.,.,.,?,?,.,5.8µM,.
C[C@H](CO)N1C[C@H](C)[C@H](CN(C)C)Oc2ccc(NS(=O)(=O)c3ccc(F)cc3)cc2CC1=O,.,.,.,.,.,.,/,/,/,/
O=Cc1cccc(C=O)c1,/,.,.,/,/,/,/,/,/,/
COc1ccc2c(c1)c1c(c(=O)n(Cc3ccccc3)c(=O)n1Cc1cccc(Cl)c1)n2C,.,.,.,/,/,.,/,/,/,/
N#CC[n+]1cccc(Br)c1,/,.,.,/,/,/,/,/,/,/
NC(=S)N/N=C/c1cccnc1,.,/,/,/,/,.,/,/,/,/
Nc1nc(-c2ccc(Cl)cc2)c(N=Nc2ccc(S(=O)(=O)N3CCOCC3)cc2)s1,.,.,.,.,.,/,/,/,/,/
CCOc1ccccc1N=Nc1c(C)[nH]n(-c2nc(-c3ccccc3)cs2)c1=O,.,/,/,/,/,/,/,/,/,/
Cc1ccc2nc(-c3ccco3)c(CC3CCCCC3)n2c1,.,10µM,.,.,.,/,?,?,21µM,.
Clc1ccc2c(N3CCN(CCCN4CCN(c5ccnc6cc(Cl)ccc56)CC4)CC3)ccnc2c1,.,/,/,/,/,/,/,/,/,/
Cc1ccc(Cl)cc1N1CCN(C(=S)NCc2ccco2)CC1,.,15.8µM,.,.,.,.,16.4µM,?,?,.
O=C(Nc1ccncc1)c1ccccc1F,.,.,.,.,.,.,/,/,/,/
C#C[C@@]1(O)CC[C@@H]2[C@@H]3CCC4=CC(=O)CC[C@@H]4[C@H]3CC[C@]21C,/,/,/,/,/,.,/,/,/,/
CCOc1ccc(NC(=O)c2ccc(NC(=S)NC3CC3)cc2)cc1,.[11.3 µM],.,.,.,.,.,/,/,/,/
Cc1cc2ccccc2c[n+]1C1CCCCC1,/,?,.,/,/,/,/,/,/,/
Cc1[nH]n(-c2ccccc2)c(=S)c1C=NCCCN=Cc1c(C)[nH]n(-c2ccccc2)c1=S,?,0.562µM,.,.,.,?,.,.,.,.
COc1ccc(-c2cn[nH]c2-c2ccc(OCc3ccc([N+](=O)[O-])cc3)cc2O)cc1OC,/,8.9µM,.,/,.,.,21µM,?,?,.
CCn1cc(C(=O)OCC(=O)Nc2cc(Cl)ccc2OC)c(=O)c2ccc(C)nc21,.,.,.,/,/,.,/,/,/,/
COc1ccc(CC(N)c2csc(Nc3nncc4ccccc34)n2)cc1 (stereo not drawn),.,?,.,.,.,?,/,/,/,/
SMILES,ATXN2 expr inh,TGFb SMAD3 inh,HepG2 tox-1,CtBP-E1A blk,Six1-Eya2 inh,S2 tox,TGFb CAGA inh,HepG2 tox-2,CCL64 TGFb inh,COP TGFb inh
COC(=O)c1ccc(C(=O)OC)c(NC(=O)CSc2cccc[n+]2[O-])c1,1µM,3.5µM,6.3µM,.,.,1.3µM,.,.,.,.
O=c1cc(-c2ccccc2)n(S(=O)(=O)c2ccccc2)o1,.,.,.,.,.,.,/,/,/,/
O=C1C(Nc2ccccc2)=C/C(=N/S(=O)(=O)c2cccs2)c2ccccc21,7.9µM,4µM,3.5µM,?,-86,/,2.6µM,2.6µM,3.3µM,?
COc1ccc(/C=C/C(=O)O)cc1,.,.,.,.,.,.,/,/,/,/
COc1ccc(-c2cc(C(=O)N(C)CC(=O)Nc3cccc(F)c3)c3ccccc3n2)cc1,.,?,.,.,.,?,18.4µM,?,?,.
CCn1c2ccccc2c2cc(NC(=O)c3cc(OC)c(OC)c(OC)c3)ccc21,.,0.79µM,.,.,.,?,0.37µM,.,1.3µM,.
O=S(=O)(c1ccc2ccccc2c1)N1CCN(C2Cc3ccccc3C2)CC1,.,5µM,.,.,.,.,.,.,.,.
Cc1c(C(=O)Oc2cccc3cccnc23)cccc1[N+](=O)[O-],.,?,.,.,-88,.,.,.,?,.
